Assay outcomes from PubChem.
Most compounds without a hit are left out; they make up all but 3.8% or so of the library.
SKOV3 invasion: Primary qHTS assay for Inhibitors of ovarian cancer metastasis using an organotypic tumor microenvironment (TME) model; SKOV3ip1-GFP adhesion/invasion on 3D omental model, fluorescence; Potency, µM (doses to about 45.8 µM), inactives show top-dose activity change, negative = inhibition, most hits filed as inhibitors; hit rate 0.1% among 46,000; AID 1963576, 2024;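 note: potency is the fitted concentration of half-maximal effect; plate controls were DMSO wells for no effect and tomatine positive control wells for full effect; nearly all actives have a fitted effect of over 65% in size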
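Primary human omental fibroblast/mesothelial 3D culture pre-formed 48 h. SKOV3ip1-GFP cells added with compounds (0.36-46 umol/L), incubated 2 h RT/16 h 37 C, fixed; GFP cells quantified at 488/509 nm.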
DRV1 agonist: qHTS for Agonists of Human Resolvin D1 Receptor DRV1; Probable G-protein coupled receptor 32 (Homo sapiens), O75388; activation, % at 76.9 µM; hit rate 2.5% among 48,000; CHO-K1 GPR32 beta-arrestin PathHunter luminescence, 90 min; zero percent set by DMSO-only wells; AID 1346428, 2018;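 active = activation of at least 60% and not above a set upper limit, about 1 call in 100 departs from these limits; inconclusive = activation of 40% to 60%, or above that upper limit; inactive = activation under 40%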; note: 0% is about no effect
Target sequence (O75388 whole entry, looked up): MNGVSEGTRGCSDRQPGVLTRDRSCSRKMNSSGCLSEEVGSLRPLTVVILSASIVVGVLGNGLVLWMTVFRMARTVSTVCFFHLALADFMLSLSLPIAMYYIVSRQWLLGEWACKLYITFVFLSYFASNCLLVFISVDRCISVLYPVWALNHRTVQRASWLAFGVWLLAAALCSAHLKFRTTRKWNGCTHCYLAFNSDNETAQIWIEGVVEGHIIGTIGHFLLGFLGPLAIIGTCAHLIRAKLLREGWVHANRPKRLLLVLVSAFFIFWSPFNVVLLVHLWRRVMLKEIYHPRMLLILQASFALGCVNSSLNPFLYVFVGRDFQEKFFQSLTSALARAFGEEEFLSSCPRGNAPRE
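Step 1: seed CHO-K1 GPR32 beta-arrestin cells, 2,500/well, overnight at 37 °C. Step 2: add compounds, 90 min at 37 °C. Step 3: detection reagent, 1 h ambient, then luminescence.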
NTMT1 inhibitor: Primary qHTS for Inhibitors of N-terminal methyltransferase 1 (NTMT1): MTaseGlo Assay. Potency, µM (highest dose often 114 µM), for inactives: top-dose activity change, negative = inhibition, actives largely listed as inhibitors. NTMT1 MTase-Glo SAH luminescence, purified enzyme. AID 1645870, 2021. N-terminal Xaa-Pro-Lys N-methyltransferase 1 (Homo sapiens), Q9BV86. hit rate 2.5% among 59,000;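 note: potency is the fitted concentration of half-maximal effect; plate controls were DMSO vehicle for no effect and no enzyme for full effect; nearly all actives have a fitted effect of over 65% in size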
Target sequence (Q9BV86 whole entry, looked up): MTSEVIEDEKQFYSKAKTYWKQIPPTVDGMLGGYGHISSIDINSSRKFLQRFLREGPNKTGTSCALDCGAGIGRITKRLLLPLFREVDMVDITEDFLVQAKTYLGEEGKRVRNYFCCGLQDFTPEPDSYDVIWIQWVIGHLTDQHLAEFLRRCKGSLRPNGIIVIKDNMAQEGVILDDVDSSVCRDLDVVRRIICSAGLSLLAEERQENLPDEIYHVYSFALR
FH mod: Identification of activators of human fumarate hydratase by quantitative high-throughput screening. Fumarate hydratase, mitochondrial (Homo sapiens), P07954. FH coupled MDH/diaphorase resazurin fluorescence, 15 min. Potency, µM (doses to about 79.9 µM), inactives show at the top dose activity change, negative = inhibition, usual class: inhibitors. hit rate 0.22% among 54,000. AID 1347055, 2019; note: potency is the fitted concentration of half-maximal effect; % is set by controls: 0 for no effect and ±100 for the full control effect; the screen sought activators but most active calls are inhibition curves; nearly all actives have a fitted effect of over 45% in size
The depositor's hits bear a star; i = inactive; ? = inconclusive; · = not tested or not shown; ! = repeats disagree; [ ] = another dose, or the depositor's remark. Unless noted, calls come from the whole dose curve; as a rule, active = well fitted curve in the direction sought with a large enough effect; inconclusive = small, poorly fitted or top-dose-only effect, or another doubt; inactive = no such curve, though single readings can be large; an effect the other way counts as inactive or inconclusive.

SMILES | SKOV3 invasion | DRV1 agonist | NTMT1 inhibitor | FH mod
CC(=O)Nc1sc2c(c1-c1ccc(F)cc1)CCNC2 | · | · | -5.3% | ·
O=C(Nc1ccc(C(F)(F)F)cn1)N1CCN(c2ncccc2C(F)(F)F)CC1 | · | · | 3.2%[57.5 µM] | 1.4%
Cc1cccc(CNC(=O)CN2C(=O)CCn3nc(-c4cn(C)c5ccccc45)cc32)c1 | -3.8% | 107.3* | -20.7% | -4.2%
CCn1ccc2c(OCC(=O)Nc3ccccc3C(F)(F)F)cccc2c1=O | -10.6% | 84.9* | 1.6% | 4.6%
COc1cc(NC(=O)CCS(=O)(=O)c2nc(-c3cccs3)cc(C(F)(F)F)n2)cc(OC)c1OC | ? | -32.9 | 15.9% | -12.7%
COc1ccc2cc1Oc1ccc(cc1)CC1c3cc(c(OC)cc3CCN1C)Oc1c(OC)c(OC)c(OC)c3c1C(C2)N(C)CC3 (stereo not drawn) | · | · | 39.8µM* | -5.0%[53.3 µM]
c1ccc(-n2ncc3c(NC4CCCC4)ncnc32)cc1 | -4.8% | 7.7 | -21.3% | -22.3%
COC(=O)c1ccc(NC(=O)CCc2c(C)nc3c(c2C)c(=O)n(C)c(=O)n3C)cc1 | i | -7.9 | 3.4% | 1.2%
CC1CCc2c(sc(NC(=O)CCCOc3ccccc3)c2C(N)=O)C1 (stereo not drawn) | i | 95.9* | -3.7% | -6.9%
COc1ccc(-c2nc3ccccc3s2)cc1NC(=O)COc1ccc(C)cc1 | i | -4.6 | 11.2% | -3.0%
CC(=O)c1ccc(NC(=O)CN2C(=O)c3cccnc3Sc3ccccc32)cc1 | i | 4.3 | 4.1% | -31.0%
CCN(CC)c1ccc(NS(=O)(=O)c2ccc(-c3coc(C)n3)cc2)c(C)c1 | 13.5% | 68.4* | -8.5% | ?
O=C(Cn1nnnc1-c1ccccc1F)Nc1ccc(OC(F)(F)F)cc1 | i | 75.1* | 12.6% | -0.3%
O=C(Nc1cccc(C(F)(F)F)c1)Nc1ccc2snnc2c1 | i | ? | 12.5% | -3.1%
CN(CCOc1ccc(C[C@H](Nc2ccccc2C(=O)c2ccccc2)C(=O)O)cc1)c1ccccn1 | · | · | 79.4µM*! | ·
COc1ccc(S(=O)(=O)N2CCC(n3c(C)nc4cccnc43)CC2)cc1Cl | -2.3% | 70.1* | · | ·
CC(O)C(=O)O (stereo not drawn) | · | 0.2 | -19.3%[57.5 µM] | 0.0%[53.3 µM]
Cc1[nH]c(/C=C2\C(=O)Nc3ccc(F)cc32)c(C)c1C(=O)NCCN1CCCC1 | · | · | ? | -7.5%
O=C(CCn1c(=O)c2cccn2c2cccnc21)Nc1ccccc1Br | 6.3% | -9.0 | -11.6% | 5.3%
CCc1ccc(NC(=O)C2CCCN(S(=O)(=O)c3cccc4nonc34)C2)cc1 (stereo not drawn) | -7.1% | 89.0* | -1.1% | 2.2%
COc1ccc(N2CCN(C(=O)c3oc4ccccc4c3NC(=O)c3ccccc3OC)CC2)cc1 | -11.0% | -5.2 | -12.4% | ?
O=C(COc1ccc(Cl)cc1)NCCc1csc(-c2cccc(F)c2)n1 | 3.9% | 76.7* | 14.7% | -2.3%
O=c1oc2c(O)c(O)cc3c(=O)oc4c(O)c(O)cc1c4c23 | -2.8% | ? | 3.55µM*! | -11.7%[53.3 µM]
O=C(CCNS(=O)(=O)c1ccc2c(c1)CCN2C(=O)C1CC1)N1CCN(c2cccc(C(F)(F)F)c2)CC1 | i | 73.7* | 3.6% | -7.1%
CCN(CC)C(=O)c1sc2c(c1C)c(=O)n(-c1ccc(OC)cc1OC)c(=O)n2Cc1cc(C)ccc1C | 3.9% | -14.3 | -16.6% | -25.9%
SMILES | SKOV3 invasion | DRV1 agonist | NTMT1 inhibitor | FH mod
O=C1OC(C(=O)Nc2ccc(Cl)c(C(F)(F)F)c2)Cc2ccccc21 (stereo not drawn) | 2.7% | 80.0* | · | ·
CCOc1ccc(CC(=O)NCCc2csc(-c3ccc(C)cc3)n2)cc1 | i | -8.5 | 19.0% | 3.6%
COc1ccc(-c2nc(C)c(CCNC(=O)c3ccccc3Br)s2)cc1OC | i | -13.2 | -11.9% | 2.1%
N#Cc1ccc(-c2ccc(C3Nc4ccccc4C(=O)N3O)o2)cc1 (stereo not drawn) | · | · | -20.1% | ·
CNc1nc(Nc2ccc(C(=O)N3CCOCC3)cc2OC)nc2[nH]cc(Cl)c12 | · | · | 13.0%[57.5 µM] | -4.2%
NC(=O)c1cccc2[nH]c(-c3ccc([C@H]4CCCN4)cc3F)nc12 | 36.0% | · | 44.7µM* | 4.7%[53.3 µM]
COc1ccc(C(=O)Oc2ccc(-c3nc4ccccc4[nH]3)cc2)cc1OC | · | · | 4.0% | ·
CN(C)CCCN1c2ccccc2CCc2ccc(Cl)cc21 | -8.9% | -9.5 | ? | -21.0%[53.3 µM]
Cn1cc(-c2cc3n(n2)CCC(=O)N3CCCC(=O)Nc2ccccc2Cl)c2ccccc21 | 5.6% | 60.3* | 1.0% | 2.0%
COc1cc([N+](=O)[O-])ccc1NC(=O)N1CCC2(CC1)Nc1cc(F)ccc1-n1cccc12 | 0.7% | -30.9 | 11.5% | -18.3%
Cc1cc(C)cc(NC(=O)CCCn2c3ccccc3c(=O)c3ccccc32)c1 | 3.6% | 41.0 | -2.7% | -25.0%
Cc1ccc(S(=O)(=O)N2CCC(n3c(C)nc4cccnc43)CC2)c(C)c1 | -0.1% | ? | -0.9% | -19.2%
CCc1ccc(CNC(=O)c2ccc3c(c2)c(C)c(C)n3Cc2ccccc2)cc1 | -1.8% | -21.5 | ? | -15.1%
CCCOc1cccc(C2c3c(oc4ccccc4c3=O)C(=O)N2c2nncs2)c1 (stereo not drawn) | i | -4.6 | -0.4% | 6.8%
CC[C@@H]([C@H](C)O)n1ncn(-c2ccc(N3CCN(c4ccc(OC[C@@H]5CO[C@@](Cn6cncn6)(c6ccc(F)cc6F)C5)cc4)CC3)cc2)c1=O | · | 67.7* | -9.1%[57.5 µM] | -2.1%[53.3 µM]
Cc1nnc(C(C)C)n1C1CC2CCC(C1)N2CC[C@H](NC(=O)C1CCC(F)(F)CC1)c1ccccc1 (stereo partly drawn) | · | · | 4.8% | -3.2%
CCOC(=O)c1c(C)[nH]c(C)c1S(=O)(=O)N1CCN(c2ccc(Cl)cc2)CC1 | 9.6% | 68.0* | -14.9% | -32.6%
Cc1ccc(-n2ncc3c(NC4CCCC4)ncnc32)cc1 | 0.5% | 112.3* | -12.2% | 0.9%
COc1cccc(CNS(=O)(=O)c2ccc3[nH]c4c(c3c2)CCCCC4)c1 | i | 64.5* | ? | ?
CO[C@@]1(NC(=O)C(C(=O)O)c2ccc(O)cc2)C(=O)N2C(C(=O)O)=C(CSc3nnnn3C)CO[C@@H]21 (stereo partly drawn) | · | 63.0* | ? | 0.0%[53.3 µM]
Cc1ccccc1NC(=O)Nc1ccc2nc(N3CCN(C)CC3)cc(C)c2c1 | 0.3% | 30.7 | -3.4% | 3.2%
